According to paper PMC7862700, “An all-to-all approach to the identification of sequence-specific readers for epigenetic DNA modifications on cytosine”:

Legend:
Assay in all cases: DAPPL (digital affinity profiling via proximity ligation, sequencing); 10 mM Tris-HCl pH 7.5, 50 mM NaCl, 1 mM DTT, 4% glycerol, room temperature, 30 min; GST-TFs on glutathione beads, 16-mer random dsDNA library, 0.1% formaldehyde crosslink after washing; high values mean tight binding
Details in all cases: protein: recombinant; tags: N-terminal GST; dsDNA, one strand shown
ERF = target: T1, ERF (Homo sapiens, UniProt P50548 1-548)
T1 sequence: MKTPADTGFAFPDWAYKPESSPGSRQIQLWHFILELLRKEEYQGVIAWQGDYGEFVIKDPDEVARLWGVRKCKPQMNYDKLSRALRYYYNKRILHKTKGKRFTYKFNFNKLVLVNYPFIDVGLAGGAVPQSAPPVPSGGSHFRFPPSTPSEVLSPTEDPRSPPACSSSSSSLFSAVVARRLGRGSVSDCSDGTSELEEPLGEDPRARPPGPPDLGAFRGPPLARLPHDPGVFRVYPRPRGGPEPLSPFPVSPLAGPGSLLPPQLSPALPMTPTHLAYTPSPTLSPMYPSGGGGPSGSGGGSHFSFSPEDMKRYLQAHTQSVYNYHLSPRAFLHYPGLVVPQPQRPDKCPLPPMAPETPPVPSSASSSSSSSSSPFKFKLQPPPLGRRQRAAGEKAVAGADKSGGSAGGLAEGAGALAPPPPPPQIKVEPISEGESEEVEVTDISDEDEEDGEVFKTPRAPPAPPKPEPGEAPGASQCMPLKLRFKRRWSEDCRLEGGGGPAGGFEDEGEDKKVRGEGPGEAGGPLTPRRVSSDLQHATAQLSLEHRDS
Summary of the method: (§1)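 Beads coated with glutathione captured GST-fused human transcription factors that had been expressed in yeast, and the factors were then given DNA barcodes and pooled with a tag-only sample. The pools were incubated with 200 nmole of a random double-stranded 16-mer DNA library in Tris/NaCl/DTT/glycerol buffer for 30 min at room temperature, washed, crosslinked with 0.1% formaldehyde and proximity-ligated with BsaI/T4 ligase at 37 °C for 1 h. PCR amplification and Illumina NextSeq500 sequencing came last. Binding signal is each hexamer's read frequency for a factor divided by its frequency for the tag-only sample.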

ETV3L = target: T2, ETV3L (Homo sapiens, UniProt Q6ZN32 1-361)
T2 sequence: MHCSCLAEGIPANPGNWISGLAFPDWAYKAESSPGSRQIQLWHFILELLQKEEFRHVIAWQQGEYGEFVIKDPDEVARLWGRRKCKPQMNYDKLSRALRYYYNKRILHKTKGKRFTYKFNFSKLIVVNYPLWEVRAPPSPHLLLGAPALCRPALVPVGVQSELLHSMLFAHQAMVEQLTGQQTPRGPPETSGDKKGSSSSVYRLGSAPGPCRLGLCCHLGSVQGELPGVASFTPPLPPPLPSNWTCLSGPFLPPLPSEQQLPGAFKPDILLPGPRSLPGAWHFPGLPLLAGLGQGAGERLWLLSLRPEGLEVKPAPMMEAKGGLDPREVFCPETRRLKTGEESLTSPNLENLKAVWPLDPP
Summary of the method: as §1

ETS2 = target: T3, ETS2 (Homo sapiens, UniProt P15036 1-469)
T3 sequence: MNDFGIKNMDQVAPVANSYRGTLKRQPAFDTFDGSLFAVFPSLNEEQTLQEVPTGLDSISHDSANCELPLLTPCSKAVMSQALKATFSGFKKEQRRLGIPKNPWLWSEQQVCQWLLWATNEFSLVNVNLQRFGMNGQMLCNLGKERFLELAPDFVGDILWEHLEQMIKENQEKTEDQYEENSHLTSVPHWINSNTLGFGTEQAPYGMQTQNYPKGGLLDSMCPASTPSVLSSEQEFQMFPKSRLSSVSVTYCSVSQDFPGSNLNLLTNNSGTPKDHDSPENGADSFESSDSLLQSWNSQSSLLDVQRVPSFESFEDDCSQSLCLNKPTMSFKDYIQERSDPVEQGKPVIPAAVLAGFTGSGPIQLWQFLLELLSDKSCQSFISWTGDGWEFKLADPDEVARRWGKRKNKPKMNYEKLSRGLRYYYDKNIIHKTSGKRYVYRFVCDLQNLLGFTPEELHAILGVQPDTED
Summary of the method: as §1

SPDEF = target: T4, SPDEF (Homo sapiens, UniProt O95238 1-335)
T4 sequence: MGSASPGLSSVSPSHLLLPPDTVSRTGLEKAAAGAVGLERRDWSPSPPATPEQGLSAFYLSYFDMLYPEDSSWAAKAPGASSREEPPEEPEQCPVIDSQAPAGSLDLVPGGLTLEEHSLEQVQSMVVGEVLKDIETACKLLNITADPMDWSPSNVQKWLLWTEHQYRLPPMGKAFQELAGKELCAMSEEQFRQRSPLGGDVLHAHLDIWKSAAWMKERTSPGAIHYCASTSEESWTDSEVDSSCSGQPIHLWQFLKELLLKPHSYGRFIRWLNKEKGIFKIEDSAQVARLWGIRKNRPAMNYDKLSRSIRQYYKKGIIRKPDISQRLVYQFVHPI
Summary of the method: as §1

ETV7 = target: T5, ETV7 (Homo sapiens, UniProt Q9Y603 1-341)
T5 sequence: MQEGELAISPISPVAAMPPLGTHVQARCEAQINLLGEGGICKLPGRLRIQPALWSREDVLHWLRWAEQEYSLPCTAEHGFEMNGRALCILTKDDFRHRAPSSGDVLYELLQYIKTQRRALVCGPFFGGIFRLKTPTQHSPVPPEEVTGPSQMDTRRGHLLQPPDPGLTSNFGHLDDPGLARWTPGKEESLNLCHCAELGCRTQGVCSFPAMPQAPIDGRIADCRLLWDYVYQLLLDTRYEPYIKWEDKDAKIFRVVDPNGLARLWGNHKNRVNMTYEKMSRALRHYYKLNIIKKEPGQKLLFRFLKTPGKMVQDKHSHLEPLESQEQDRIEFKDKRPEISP
Summary of the method: as §1

ELF5 = target: T6, ELF5 (Homo sapiens, UniProt Q9UKW6-2 1-255)
T6 sequence: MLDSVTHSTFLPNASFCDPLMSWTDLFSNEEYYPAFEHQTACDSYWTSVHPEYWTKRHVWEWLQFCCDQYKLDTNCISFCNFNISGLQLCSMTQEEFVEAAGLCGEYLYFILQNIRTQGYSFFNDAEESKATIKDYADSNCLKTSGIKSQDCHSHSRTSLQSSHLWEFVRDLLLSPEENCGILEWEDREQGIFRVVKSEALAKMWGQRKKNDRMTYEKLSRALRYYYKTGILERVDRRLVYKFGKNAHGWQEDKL
Summary of the method: as §1

ETV3 = target: T7, ETV3 (Homo sapiens, UniProt P41162-2 1-143)
T7 sequence: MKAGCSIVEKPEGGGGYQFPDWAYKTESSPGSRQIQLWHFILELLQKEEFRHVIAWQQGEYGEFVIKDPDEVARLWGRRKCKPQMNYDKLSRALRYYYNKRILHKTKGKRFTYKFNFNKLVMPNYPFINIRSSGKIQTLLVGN
Summary of the method: as §1

ETV6 = ETV6 (Homo sapiens, UniProt P41212 1-452)
Summary of the method: as §1

Sequence of ETV6 (P41212 whole entry): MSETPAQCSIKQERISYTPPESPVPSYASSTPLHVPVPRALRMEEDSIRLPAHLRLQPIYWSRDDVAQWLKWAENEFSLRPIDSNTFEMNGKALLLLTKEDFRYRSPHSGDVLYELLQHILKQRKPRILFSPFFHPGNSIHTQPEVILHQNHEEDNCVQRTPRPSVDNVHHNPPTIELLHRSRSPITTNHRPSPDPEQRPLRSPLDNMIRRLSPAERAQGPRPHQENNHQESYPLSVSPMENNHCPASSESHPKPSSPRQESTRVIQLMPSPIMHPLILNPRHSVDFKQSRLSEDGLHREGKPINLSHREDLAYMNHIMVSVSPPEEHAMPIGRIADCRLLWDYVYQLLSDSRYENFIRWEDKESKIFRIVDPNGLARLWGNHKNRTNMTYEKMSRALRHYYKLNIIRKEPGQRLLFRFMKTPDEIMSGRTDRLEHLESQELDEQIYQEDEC

Sequence	binding signal (ERF)	binding signal (ETV3L)	binding signal (ETS2)	binding signal (SPDEF)	binding signal (ETV7)	binding signal (ELF5)	binding signal (ETV3)	binding signal (ETV6)
TGGCCT	1.38 fold enrichment (6-mer frequency, TF over GST control)	1.37 fold enrichment (6-mer frequency, TF over GST control)	1.32 fold enrichment (6-mer frequency, TF over GST control)	1.42 fold enrichment (6-mer frequency, TF over GST control)	1.42 fold enrichment (6-mer frequency, TF over GST control)	1.33 fold enrichment (6-mer frequency, TF over GST control)	1.35 fold enrichment (6-mer frequency, TF over GST control)	1.5 fold enrichment (6-mer frequency, TF over GST control)
TAACTA	1.38 fold enrichment (6-mer frequency, TF over GST control)	1.21 fold enrichment (6-mer frequency, TF over GST control)	1.4 fold enrichment (6-mer frequency, TF over GST control)	1.26 fold enrichment (6-mer frequency, TF over GST control)	1.29 fold enrichment (6-mer frequency, TF over GST control)	1.3 fold enrichment (6-mer frequency, TF over GST control)	1.29 fold enrichment (6-mer frequency, TF over GST control)	1.36 fold enrichment (6-mer frequency, TF over GST control)
AACCAA	1.25 fold enrichment (6-mer frequency, TF over GST control)	1.15 fold enrichment (6-mer frequency, TF over GST control)	1.23 fold enrichment (6-mer frequency, TF over GST control)	1.21 fold enrichment (6-mer frequency, TF over GST control)	1.2 fold enrichment (6-mer frequency, TF over GST control)	1.16 fold enrichment (6-mer frequency, TF over GST control)	1.18 fold enrichment (6-mer frequency, TF over GST control)	1.29 fold enrichment (6-mer frequency, TF over GST control)
TTCACG	1.44 fold enrichment (6-mer frequency, TF over GST control)	1.32 fold enrichment (6-mer frequency, TF over GST control)	1.34 fold enrichment (6-mer frequency, TF over GST control)	1.34 fold enrichment (6-mer frequency, TF over GST control)	1.43 fold enrichment (6-mer frequency, TF over GST control)	1.38 fold enrichment (6-mer frequency, TF over GST control)	1.35 fold enrichment (6-mer frequency, TF over GST control)	1.43 fold enrichment (6-mer frequency, TF over GST control)
TTTGCT	1.39 fold enrichment (6-mer frequency, TF over GST control)	1.22 fold enrichment (6-mer frequency, TF over GST control)	1.32 fold enrichment (6-mer frequency, TF over GST control)	1.16 fold enrichment (6-mer frequency, TF over GST control)	1.38 fold enrichment (6-mer frequency, TF over GST control)	1.16 fold enrichment (6-mer frequency, TF over GST control)	1.24 fold enrichment (6-mer frequency, TF over GST control)	1.14 fold enrichment (6-mer frequency, TF over GST control)
TTCTCT	1.19 fold enrichment (6-mer frequency, TF over GST control)	1.39 fold enrichment (6-mer frequency, TF over GST control)	1.23 fold enrichment (6-mer frequency, TF over GST control)	1.31 fold enrichment (6-mer frequency, TF over GST control)	1.26 fold enrichment (6-mer frequency, TF over GST control)	1.35 fold enrichment (6-mer frequency, TF over GST control)	1.3 fold enrichment (6-mer frequency, TF over GST control)	1.24 fold enrichment (6-mer frequency, TF over GST control)
TCACTC	1.27 fold enrichment (6-mer frequency, TF over GST control)	1.16 fold enrichment (6-mer frequency, TF over GST control)	1.23 fold enrichment (6-mer frequency, TF over GST control)	1.12 fold enrichment (6-mer frequency, TF over GST control)	1.2 fold enrichment (6-mer frequency, TF over GST control)	1.1 fold enrichment (6-mer frequency, TF over GST control)	1.22 fold enrichment (6-mer frequency, TF over GST control)	1.19 fold enrichment (6-mer frequency, TF over GST control)
TGTATG	1.31 fold enrichment (6-mer frequency, TF over GST control)	1.23 fold enrichment (6-mer frequency, TF over GST control)	1.26 fold enrichment (6-mer frequency, TF over GST control)	1.35 fold enrichment (6-mer frequency, TF over GST control)	1.19 fold enrichment (6-mer frequency, TF over GST control)	1.22 fold enrichment (6-mer frequency, TF over GST control)	1.29 fold enrichment (6-mer frequency, TF over GST control)	1.16 fold enrichment (6-mer frequency, TF over GST control)
ATAATA	1.32 fold enrichment (6-mer frequency, TF over GST control)	1.14 fold enrichment (6-mer frequency, TF over GST control)	1.2 fold enrichment (6-mer frequency, TF over GST control)	1.15 fold enrichment (6-mer frequency, TF over GST control)	1.14 fold enrichment (6-mer frequency, TF over GST control)	1.17 fold enrichment (6-mer frequency, TF over GST control)	1.2 fold enrichment (6-mer frequency, TF over GST control)	1.2 fold enrichment (6-mer frequency, TF over GST control)
TTCGTC	1.36 fold enrichment (6-mer frequency, TF over GST control)	1.23 fold enrichment (6-mer frequency, TF over GST control)	1.31 fold enrichment (6-mer frequency, TF over GST control)	1.29 fold enrichment (6-mer frequency, TF over GST control)	1.22 fold enrichment (6-mer frequency, TF over GST control)	1.18 fold enrichment (6-mer frequency, TF over GST control)	1.31 fold enrichment (6-mer frequency, TF over GST control)	1.23 fold enrichment (6-mer frequency, TF over GST control)
TTACAC	1.2 fold enrichment (6-mer frequency, TF over GST control)	1.15 fold enrichment (6-mer frequency, TF over GST control)	1.22 fold enrichment (6-mer frequency, TF over GST control)	1.23 fold enrichment (6-mer frequency, TF over GST control)	1.19 fold enrichment (6-mer frequency, TF over GST control)	1.19 fold enrichment (6-mer frequency, TF over GST control)	1.15 fold enrichment (6-mer frequency, TF over GST control)	1.2 fold enrichment (6-mer frequency, TF over GST control)
CCGATA	1.13 fold enrichment (6-mer frequency, TF over GST control)	1.05 fold enrichment (6-mer frequency, TF over GST control)	1.16 fold enrichment (6-mer frequency, TF over GST control)	1.05 fold enrichment (6-mer frequency, TF over GST control)	1.06 fold enrichment (6-mer frequency, TF over GST control)	1.1 fold enrichment (6-mer frequency, TF over GST control)	1.14 fold enrichment (6-mer frequency, TF over GST control)	1.12 fold enrichment (6-mer frequency, TF over GST control)
CCCAAT	1.18 fold enrichment (6-mer frequency, TF over GST control)	1.27 fold enrichment (6-mer frequency, TF over GST control)	1.22 fold enrichment (6-mer frequency, TF over GST control)	1.29 fold enrichment (6-mer frequency, TF over GST control)	1.15 fold enrichment (6-mer frequency, TF over GST control)	1.23 fold enrichment (6-mer frequency, TF over GST control)	1.18 fold enrichment (6-mer frequency, TF over GST control)	1.28 fold enrichment (6-mer frequency, TF over GST control)
TCTTAT	1.24 fold enrichment (6-mer frequency, TF over GST control)	1.29 fold enrichment (6-mer frequency, TF over GST control)	1.31 fold enrichment (6-mer frequency, TF over GST control)	1.24 fold enrichment (6-mer frequency, TF over GST control)	1.25 fold enrichment (6-mer frequency, TF over GST control)	1.29 fold enrichment (6-mer frequency, TF over GST control)	1.23 fold enrichment (6-mer frequency, TF over GST control)	1.3 fold enrichment (6-mer frequency, TF over GST control)
ACTAAA	1.27 fold enrichment (6-mer frequency, TF over GST control)	1.32 fold enrichment (6-mer frequency, TF over GST control)	1.3 fold enrichment (6-mer frequency, TF over GST control)	1.25 fold enrichment (6-mer frequency, TF over GST control)	1.24 fold enrichment (6-mer frequency, TF over GST control)	1.28 fold enrichment (6-mer frequency, TF over GST control)	1.21 fold enrichment (6-mer frequency, TF over GST control)	1.28 fold enrichment (6-mer frequency, TF over GST control)
